Experimental data from the supplement of paper PMC12645437, “Orthogonal IMiD-Degron Pairs Induce Selective Protein Degradation in Cells” (ACS Chemical Biology, 2025).
Over roughly 8,300 sequences, “log2 fold change of degron read counts, EGFP-low vs EGFP+ sorted cells (limma voom), compound-induced degradation” has its median near -1.1; the highest 2% begin near 3.2. The full list was thinned out, with the highest values kept by preference.

Target: T1, CRBN, Q96SW2
T1 chain: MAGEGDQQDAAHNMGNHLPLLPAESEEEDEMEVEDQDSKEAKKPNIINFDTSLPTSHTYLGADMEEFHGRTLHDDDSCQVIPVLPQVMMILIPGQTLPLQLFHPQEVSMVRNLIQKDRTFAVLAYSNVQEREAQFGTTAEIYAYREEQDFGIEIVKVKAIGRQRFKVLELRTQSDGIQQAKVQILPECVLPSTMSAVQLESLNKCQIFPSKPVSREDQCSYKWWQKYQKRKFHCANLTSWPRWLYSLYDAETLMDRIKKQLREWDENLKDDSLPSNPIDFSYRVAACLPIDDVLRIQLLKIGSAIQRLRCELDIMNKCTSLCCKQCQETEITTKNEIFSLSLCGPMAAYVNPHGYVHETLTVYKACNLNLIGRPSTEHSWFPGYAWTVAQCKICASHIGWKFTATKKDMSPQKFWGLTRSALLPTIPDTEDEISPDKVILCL
Assay: log2 fold change of degron read counts, EGFP-low vs EGFP+ sorted cells (limma voom), compound-induced degradation; higher = more compound-induced degradation of the degron-EGFP fusion; degrons are variants of IKZF1/3 zinc finger 2; compound dose not given here
Conditions: Jurkat, 18 h

[1] = compound: compound 19 (5-tert-butyl-thalidomide)
[2] = compound: compound 22 (5-morpholino-thalidomide)
[3] = compound: compound 33 (diphenyl IMiD analogue)
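Also: pooled lentiviral library of zinc finger degron-EGFP fusions in mCherry-positive Jurkat cells, FACS-sorted after compound exposure, with degron abundance counted by next-generation sequencing.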

FQCNQCGANFTQKGNLLRHIKL [46F_47Q_49N_50Q_52G_53A_54N_55F_67L_, Q9UKT9]
log2 fold change of degron read counts [1]: -2.24 | log2 fold change of degron read counts [2]: -1.57 | log2 fold change of degron read counts [3]: -1.76 | log2 fold change of degron read counts (compound: thalidomide): -0.0144

FSCDQCGALFTQKGNLLRHIKL [46F_47S_49D_50Q_52G_53A_54L_55F_67L_, Q9UKT9]
log2 fold change of degron read counts [1]: -2.6 | log2 fold change of degron read counts [2]: -3.3 | log2 fold change of degron read counts [3]: -0.185 | log2 fold change of degron read counts (compound: thalidomide): -3.02

FNCSVCGHNFTQKGNLLRHIKL [46F_47N_49S_50V_52G_53H_54N_55F_67L_, Q9UKT9]
log2 fold change of degron read counts [1]: -2.71 | log2 fold change of degron read counts [2]: -4.15 | log2 fold change of degron read counts [3]: -3.1 | log2 fold change of degron read counts (compound: thalidomide): -2.83

FWCPICGHYFTQKGNLLRHIKL [46F_47W_49P_50I_52G_53H_54Y_55F_67L_, Q9UKT9]
log2 fold change of degron read counts [1]: -0.542 | log2 fold change of degron read counts [2]: -0.321 | log2 fold change of degron read counts [3]: -0.506 | log2 fold change of degron read counts (compound: thalidomide): -0.28

FKCNVCGAEFTQKGNLLRHIKL [46F_47K_49N_50V_52G_53A_54E_55F_67L_, Q9UKT9]
log2 fold change of degron read counts [1]: -3.18 | log2 fold change of degron read counts [2]: -3.1 | log2 fold change of degron read counts [3]: -3.12 | log2 fold change of degron read counts (compound: thalidomide): -2.1

FHCPICGATFTQKGNLLRHIKL [46F_47H_49P_50I_52G_53A_54T_55F_67L_, Q9UKT9]
log2 fold change of degron read counts [1]: 1.64 | log2 fold change of degron read counts [2]: 1.89 | log2 fold change of degron read counts [3]: 1.62 | log2 fold change of degron read counts (compound: thalidomide): 0.481

FECEVCGAPFTQKGNLLRHIKL [46F_47E_49E_50V_52G_53A_54P_55F_67L_, Q9UKT9]
log2 fold change of degron read counts [1]: 1.65 | log2 fold change of degron read counts [2]: -1.41 | log2 fold change of degron read counts [3]: 0.683 | log2 fold change of degron read counts (compound: thalidomide): 1.6

FKCEVCGAPFTQKGNLLRHIKL [46F_47K_49E_50V_52G_53A_54P_55F_67L_, Q9UKT9]
log2 fold change of degron read counts [1]: 2.02 | log2 fold change of degron read counts [2]: 1.13 | log2 fold change of degron read counts [3]: -1.28 | log2 fold change of degron read counts (compound: thalidomide): 1.95

FMCEVCGAPFTQKGNLLRHIKL [46F_47M_49E_50V_52G_53A_54P_55F_67L_, Q9UKT9]
log2 fold change of degron read counts [1]: 2.75 | log2 fold change of degron read counts [2]: 3.55 | log2 fold change of degron read counts [3]: 3.12 | log2 fold change of degron read counts (compound: thalidomide): 2.6
